Compounds with a hit are over-represented: about 19% of the library has one in this group of screens.
HT1080 IDH1KD tx = qHTS for induction of synthetic lethality in tumor cells producing 2HG: qHTS for the HT-1080-IDH1KD cell line | HT-1080 IDH1 knockdown viability, ATP luminescence, 48 h | Potency, µM (top dose mostly 46.1 µM), most hits filed as cytotoxic | 360,000 tested, 2% active
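In this qHTS, HT-1080 cells depleted of IDH1 are exposed for 48 h at 37 °C to compound titrations. Toxicity is scored from CellTiter-Glo luminescence, with DMSO as full viability and medium alone as none.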
TDP1 cell CPT = qHTS for Inhibitors of human tyrosyl-DNA phosphodiesterase 1 (TDP1): qHTS in cells in presence of CPT | chicken DT40 Tdp1-/-;hTDP1 cells + 20 nM CPT, ATP luminescence, 48 h | Potency, µM (series often up to 46.2 µM), usual class: inhibitors | 420,000 tested, 12% active; note: nearly all actives have a fitted effect of over 55% in size
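Chicken DT40 Tdp1-/- cells stably complemented with human TDP1 were seeded at 400 cells/well in medium containing 20 nM camptothecin, exposed to pin-transferred compounds, and grown at 37 °C for at least 48 hr. Viability was read as ATP luminescence.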
HT1080-NT tox = qHTS for induction of synthetic lethality in tumor cells producing 2HG: qHTS for the HT-1080-NT fibrosarcoma cell line. HT-1080-NT fibrosarcoma viability, CellTiter-Glo ATP luminescence, 48 h. Potency, µM (highest dose often 46.1 µM), most hits filed as cytotoxic. 360,000 tested, 1.6% active. AID 686970, 2013;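 note: NT is the 2HG producing partner of a matched IDH1 knockdown line; nearly all actives have a fitted effect of over 55% in size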
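Toxicity toward the 2HG-producing NT line was scored as %Activity, normalised to DMSO and no-cell wells, from CellTiter-Glo luminescence after 48 hours' treatment.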
IL1B secr inh = qHTS for Inhibitors of Inflammasome Signaling: IL-1-beta AlphaLISA Primary Screen; THP-1 LPS/ATP IL-1B secretion, AlphaLISA, 16 h; hits give low values; activity change, % at 57.5 µM; 360,000 tested, 4.7% active; AID 743279, 2014; in the data active = activity change below about -50%; inconclusive = mostly about -30% to -49%
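Secreted IL-1B measured by AlphaLISA bead assay after 16 h compound exposure of THP-1 cells; compounds (final up to 57.5 uM) added 1 h before LPS (250 ng/mL) and ATP (1.25 mM) stimulation; lower signal means less secretion.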
TDP1 cell noCPT = qHTS for Inhibitors of human tyrosyl-DNA phosphodiesterase 1 (TDP1): qHTS in cells in absence of CPT; DT40 Tdp1-/- hTDP1 cells, no CPT, ATP luminescence, 48 h; Potency, µM (doses to about 46.2 µM), most hits filed as inhibitors; 420,000 tested, 15% active; AID 686978, 2013; note: nearly all actives have a fitted effect of over 55% in size
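Camptothecin absent (DMSO only). Human TDP1-complemented DT40 knockout cells, 400 cells/well, 37 °C for minimum 48 hr; ATP measured via CellTiter-Glo, 30 min dark incubation, luminescence.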
Each line names hits and unclear results; the compound was inactive in the other large screens. Unless noted, calls come from the whole dose curve; as a rule, active = well fitted curve in the direction sought with a large enough effect; inconclusive = small, poorly fitted or top-dose-only effect, or another doubt; inactive = no such curve, though single readings can be large; an effect the other way counts as inactive or inconclusive.

CCN(CC)c1ccc(NC(=O)c2ccc3c(c2)OCO3)c(C)c1	TDP1 cell CPT inconclusive, TDP1 cell noCPT inconclusive
O=C(COC(=O)c1cc(Cl)ccc1Cl)Nc1ccc2[nH]c(=O)[nH]c2c1	none
COc1cc(/C=C2/SC(=S)N(CC3CCCO3)C2=O)ccc1O (stereo not drawn)	IL1B secr inh -74, TDP1 cell noCPT inconclusive
O=c1cc(-c2ccccc2)[nH]c2nc3ccccc3n12	HT1080 IDH1KD tx inconclusive, TDP1 cell CPT 9.2µM, HT1080-NT tox inconclusive, TDP1 cell noCPT 9.2µM
COc1ccc(NC(=O)c2cc(C3CC3)nc3c2cnn3C(C)C)cc1OC	TDP1 cell CPT inconclusive, TDP1 cell noCPT inconclusive
Cc1ccc(-c2cc(C(F)F)n3ncc(C(=O)NN4CCCCC4)c3n2)cc1	TDP1 cell CPT 21µM, TDP1 cell noCPT 23µM
CN1CCN(C(=S)NC(CC(=O)c2ccccc2)c2ccccc2)CC1 (stereo not drawn)	IL1B secr inh -51.8
CCOC(=O)c1c(C)[nH]c(C(=O)OCC(=O)Nc2ccc(Cl)cn2)c1C	none
COc1cc(C(O)c2nc(-c3cccc(F)c3)cs2)ccc1F (stereo not drawn)	TDP1 cell CPT inconclusive, HT1080-NT tox inconclusive, TDP1 cell noCPT 18µM
NC(Cc1ccccc1)c1csc(NC(=O)Nc2ccccc2Oc2ccccc2)n1 (stereo not drawn)	HT1080 IDH1KD tx inconclusive, HT1080-NT tox inconclusive, IL1B secr inh inconclusive, TDP1 cell noCPT 20.6µM
Cc1cccc(C(=O)N[C@H](C(=O)Nc2ccc(C)c(S(=O)(=O)N(C)C)c2)C(C)C)c1	TDP1 cell CPT inconclusive, TDP1 cell noCPT 15µM
Cc1cc(NC(=S)Nc2ccc(C)c(Cl)c2)n[nH]1	TDP1 cell CPT inconclusive, TDP1 cell noCPT inconclusive
Cc1cc(C)n(CCNC(=O)c2ccco2)n1	none
O=C(CN1CC(=O)Oc2ccccc21)OCC(=O)c1ccc(Br)cc1	TDP1 cell CPT 20.6µM, TDP1 cell noCPT inconclusive
COc1cc(CCC(=O)N2CCN(c3cccc(C)c3C)CC2)cc(OC)c1OC	TDP1 cell CPT 11.6µM, TDP1 cell noCPT 10.3µM
Cc1ccc(C(C(=O)NCc2ccco2)N(C(=O)CNC(=O)c2cccs2)c2c(C)cccc2C)cc1 (stereo not drawn)	TDP1 cell CPT inconclusive, TDP1 cell noCPT inconclusive
CCOc1ccc(C(=O)NCCc2sc(-c3ccc(C)cc3)nc2C)cc1	TDP1 cell CPT 23µM, TDP1 cell noCPT inconclusive (no result: HT1080 IDH1KD tx, HT1080-NT tox, IL1B secr inh)
O=C(/C=C/c1cn(-c2ccccc2)nc1-c1cccnc1)c1ccco1	HT1080 IDH1KD tx inconclusive, TDP1 cell CPT 15µM, HT1080-NT tox inconclusive, IL1B secr inh -96, TDP1 cell noCPT 10µM
CCSc1ccc([C@@H]2[C@@H]3C(=O)N(CC)C(=O)[C@@H]3[C@]3(C(=O)OC)CCCCN23)cc1	TDP1 cell CPT 16.4µM, TDP1 cell noCPT 23.1µM
CC(=O)Nc1ccccc1Oc1ccccc1	none
CCCN(CC(=O)Nc1ccccc1C)C(=O)c1ccc(S(=O)(=O)N2CCC(C)CC2)cc1	TDP1 cell noCPT inconclusive
O=C(Nc1ccc(O)cc1)c1cc2n(n1)C(C(F)(F)F)CC(c1ccco1)N2 (stereo not drawn)	HT1080 IDH1KD tx inconclusive, TDP1 cell CPT 9.2µM, HT1080-NT tox inconclusive, TDP1 cell noCPT 7.31µM
COc1ccccc1CNC(=O)CCc1c(C)c2ccc(OC)c(C)c2oc1=O	TDP1 cell CPT inconclusive (no result: HT1080 IDH1KD tx, HT1080-NT tox, IL1B secr inh)
COc1ccc(OC)c(C2NC(=O)N(C)C(C)=C2C(=O)OCc2ccccc2)c1 (stereo not drawn)	TDP1 cell CPT inconclusive, IL1B secr inh inconclusive, TDP1 cell noCPT inconclusive
CN(c1ccccc1)S(=O)(=O)c1ccc(Cl)c(C(=O)Nc2nn[nH]n2)c1	none
CN(C)S(=O)(=O)c1ccc(N2CCCC2)c(C(=O)Nc2nccs2)c1	none
Cc1c(C(=O)N2CCN(c3ccc(C(F)(F)F)cn3)CC2)oc2ccccc12	TDP1 cell CPT 23µM, TDP1 cell noCPT 18µM
COc1ccc(C(=O)N2CCC2(C)C(=O)NC(C)C)cc1 (stereo not drawn)	HT1080-NT tox inconclusive
O=C(Nc1ccccc1)Nc1cccc(NC(=O)Nc2ccccc2)c1F	none
COC(=O)c1ccccc1NC(=S)NC(=O)c1cccc2ccccc12	TDP1 cell CPT 16.4µM, TDP1 cell noCPT inconclusive
COc1ccccc1C1C=C(c2ccc(F)cc2)Nc2nc(-c3ccc(Cl)cc3)nn21 (stereo not drawn)	TDP1 cell CPT 21µM, TDP1 cell noCPT 16µM (no result: HT1080 IDH1KD tx, HT1080-NT tox, IL1B secr inh)
COc1ccc(C(C)(C)C)cc1NC(=O)c1cc(S(=O)(=O)N(C)C)ccc1N1CCCC1	TDP1 cell CPT 20.6µM, TDP1 cell noCPT inconclusive
COC(=O)N/N=C/c1cc([N+](=O)[O-])cc(Br)c1O	TDP1 cell noCPT inconclusive
COCCNC(=O)Cn1c(=O)n(Cc2ccco2)c(=O)c2ccccc21	none
COC(=O)[C@]1(Cc2ccccc2)N[C@H](CN(C)S(=O)(=O)c2ccc(C)cc2)[C@@H]2C(=O)N(Cc3ccccc3)C(=O)[C@@H]21	TDP1 cell CPT inconclusive
CC(C)(C)OC(=O)NCCc1onc(-c2cccc([N+](=O)[O-])c2)c1C(=O)O	none
CCOc1ccc(-n2c(=O)c3c(C)c(C(=O)N(C)C)sc3n(Cc3cc(C)ccc3C)c2=O)cc1	none (no result: HT1080 IDH1KD tx, HT1080-NT tox, IL1B secr inh)
COc1ccc(NC(=O)CS(=O)(=O)c2cccc(Cl)c2)cc1	TDP1 cell CPT inconclusive, TDP1 cell noCPT 23.1µM
Cc1ccc(S(=O)(=O)N2CCC(=O)N([C@H](COCc3ccc(Cl)cc3Cl)Cc3ccccc3)CC2)cc1	TDP1 cell CPT inconclusive, TDP1 cell noCPT 23µM
CCn1c(CSc2nnc(-c3ccncc3)n2C)nc2cc(C(=O)O)ccc21	none
O=C(CN1CCOc2ccccc21)NC1CCCCCCC1	TDP1 cell CPT inconclusive
Cc1oc(-c2cccc(Cl)c2)nc1CN1CCCC(C(=O)NCc2ccc(F)cc2)C1 (stereo not drawn)	TDP1 cell CPT 5.8µM, TDP1 cell noCPT 5.8µM (no result: HT1080 IDH1KD tx, HT1080-NT tox, IL1B secr inh)
CC(C)(O)C#Cc1ccc(CN2CCN(C3CCCC3)C(CCO)C2)cc1 (stereo not drawn)	IL1B secr inh inconclusive
C=CCN1C(=O)/C(=C2/Sc3ccc(OC)cc3N2C)SC1=NCc1ccccc1	TDP1 cell CPT inconclusive, TDP1 cell noCPT inconclusive
N#Cc1ccc(C23CC4(C2)[C@H](CN(P(=O)(c2ccccc2)c2ccccc2)[C@@H]4c2ccccc2)C3c2ccc(Cl)nc2)cc1 (stereo partly drawn)	TDP1 cell CPT 23µM, HT1080-NT tox inconclusive, IL1B secr inh inconclusive, TDP1 cell noCPT inconclusive
Cc1cccc2cc3c(N)c(C#N)sc3nc12	TDP1 cell noCPT inconclusive
CCOC(=O)c1c(NC(=O)CC)sc(C(C)=O)c1C	TDP1 cell CPT inconclusive, TDP1 cell noCPT inconclusive

Source: PubChem
